An excerpt weighted towards active compounds, which were near 13% of everything screened.
HCV inhibitor – inhibitors of hepatitis C virus infection. Huh7.5.1 HCVcc-Cre infection, luciferase reporter, 44 h. Potency, µM (series often up to 41.8 µM), usual class: inhibitors. actives 3.4% (n = 340,000); active = well fitted inhibition curve with a large enough effect; inconclusive = small, poorly fitted or top-dose-only effect, or another doubt; inactive = no such curve, though single readings can be large or run the other way
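After 44 h co-culture of compound, cells and HCVcc-Cre (~0.5 moi), substrate is added for 15 min at room temperature and luciferase measured over 15 sec. Cells were seeded at 1,000/well and pre-cultured 4 h.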
CHX counter – counter-screen hit for Shiga toxin inhibitors, cycloheximide; cell reporter, cycloheximide protein synthesis inhibition counterscreen; max response, %; actives 12% (n = 300,000); AID 2314; in the data active = max response mostly above about 13%, no sharp cut-off; inactive = mostly below about 14%; also: read at 38.3 µM for the half of the compounds with a filed dose
Shiga inhibitor – inhibitors of Shiga toxin in Vero cells | Vero cells, Shiga toxin protein synthesis inhibition reporter | inhibition, % at 38.7 µM | actives 9.2% (n = 290,000) | AID 2315; in the data active = inhibition mostly above about 28%, no sharp cut-off; inactive = mostly below about 43%
MARV entry inh – Marburg virus entry inhibition. Marburg virus pseudotyped entry inhibition, cell reporter. Potency, µM (titrated, usually from 37.8 µM), most hits filed as inhibitors. actives 1.8% (n = 300,000); calls by dose curve; tested in HEK293 cells
LASV entry inh – blocks Lassa virus binding to or entry into cells; Potency, µM (top dose mostly 37.9 µM), hits mostly inhibitors; AID 540256; Lassa virus pseudotype entry inhibition, cell reporter; actives 1.2% (n = 300,000); calls by dose curve; tested in HEK293 cells; also: nearly all actives have a fitted effect of over 50% in size
FMDV inh – blocks foot and mouth disease virus | FMDV antiviral cell-based qHTS | Potency, µM (titrated, usually from 57.9 µM), actives largely listed as inhibitors | actives 1.2% (n = 410,000) | AID 1159524; calls by dose curve; tested in HEK293T cells; also: read-out not given here; nearly all actives have a fitted effect of over 45% in size
A number is an active result; - = inactive; ? = inconclusive; . = no result shown.

SMILES | HCV inhibitor | CHX counter | Shiga inhibitor | MARV entry inh | LASV entry inh | FMDV inh
Cc1ccc(NC(=S)NC(=O)Cc2ccccc2)c(O)c1 | - | 32 | - | - | - | -
O=C(c1ccc2nccnc2c1)N1CCN(Cc2ccc3c(c2)OCO3)CC1 | - | - | - | ? | - | -
O=C(Nc1nc(-c2ccccc2)cs1)c1cccnc1 | ? | - | - | - | - | -
O=C(CCN1C(=O)c2ccccc2C1=O)N1CCC(c2ccccc2)C1 (centres undefined) | - | 21 | - | - | - | -
COc1cc(O)c2c(=O)cc(-c3ccccc3)oc2c1 | - | 11.0 | - | . | . | -
CCCCn1cnc2cc(NCc3ccncc3)ccc21 | - | - | - | - | - | -
COc1ccc(N/C=C\C(=O)c2ccc(C)cc2)cc1OC | - | 45.8 | 84.9 | ? | - | -
Nc1c(Cl)cc(-c2cn(CCC(=O)O)c(-c3ccncc3)n2)cc1Cl | - | . | . | . | . | -
O=[N+]([O-])c1ccc(/C([O-])=C(/C(=S)Nc2ccccc2F)[n+]2ccccc2)cc1 | - | - | - | - | - | -
CN(C)S(=O)(=O)c1cccc(COC(=O)c2cc([N+](=O)[O-])ccc2N2CCOCC2)c1 | 13µM | . | . | - | ? | ?
Oc1cc(NCc2cccnc2)ccc1-c1nc2ccccc2o1 | ? | 53 | 84 | ? | ? | -
Clc1ccc2nc(CSc3ncn[nH]3)cn2c1 | - | 15 | - | ? | - | -
O=C(COC(=O)c1cncc(Br)c1)NC1CC1 | - | 16.4 | - | - | - | -
CNS(=O)(=O)c1cccc(C(=O)Nc2cccnc2)c1 | - | - | - | - | - | -
COc1c(S(=O)(=O)N2CCN(C(=O)c3ccco3)CC2)ccc(Cl)c1Cl | - | - | - | . | . | -
CCn1cc(-c2cc(C(F)(F)F)n3nc(C(=O)O)cc3n2)c(C)n1 | - | - | - | - | - | -
CN1CCC(=O)N(C(CSc2ccc(Br)cc2)c2ccccc2)CC1 (centres undefined) | . | 33 | 83 | . | . | .
O=C(CN1CCOCC1)NCCC12CC3CC(CC(C3)C1)C2 | - | - | - | - | - | -
COC(=O)c1cc(Cl)cc2c(CCO)c[nH]c12 | ? | . | . | . | . | -
COc1ccccc1NS(=O)(=O)c1cc([N+](=O)[O-])ccc1N/N=C/c1c(C)[nH]c2ccccc12 | ? | - | - | ? | ? | -
Cc1ncsc1C(=O)N1N=C2/C(=C/c3ccccc3)CCCC2C1c1ccccc1 (centres undefined) | ? | - | - | 11µM | ? | ?
O=C(O)c1cc(S(=O)(=O)N2CCOCC2)c[nH]1 | - | . | . | . | . | -
CCC1(CC)NC(=O)N(CC(=O)N2N=C(c3ccc(Cl)cc3)CC2c2ccco2)C1=O (centres undefined) | - | - | - | ? | ? | -
Cc1cccc(C(=O)O/N=C(\N)Cc2cccc3ccccc23)c1 | - | - | - | . | . | ?
Cn1nc(-c2ccccc2)cc1NC(=O)Nc1ccc(F)cc1 | - | - | - | - | - | -
SMILES | HCV inhibitor | CHX counter | Shiga inhibitor | MARV entry inh | LASV entry inh | FMDV inh
Cc1cc(C)c2c(c1)c(C)cc1nnc(SCC(=O)c3ccc(F)cc3)n12 | . | . | . | - | - | -
O=C(NC1=NN(c2ccccc2)CC1)Nc1ccccc1F | - | 34.8 | 37.0 | . | . | -
Cc1cnc(-n2ncc(C(=O)NCCN3CCOCC3)c2-c2cccs2)nc1-c1ccc(F)cc1 | . | . | . | . | . | -
CSc1ccccc1C(=O)C1CCCN(C(=O)c2cc(C(C)C)no2)C1 (centres undefined) | ? | - | - | - | - | -
COc1ccc(C(=O)C2CCCN(C3Cc4ccccc4C3)C2)c(OC)c1 (centres undefined) | ? | 24 | 74 | ? | - | -
CCN1CCN(CCCNC(=O)c2cc3c(s2)-c2ccccc2OC3)CC1 | 7.08µM | - | - | ? | . | -
Cc1cc(NC(=O)c2ccc(NC(=O)C(C)Oc3ccccc3)cc2)no1 (centres undefined) | - | - | - | - | - | .
CC(C)CC(COCc1cccc(Cl)c1)N1CCN(C(=O)c2ccc(C(F)(F)F)cc2)CCC1=O (centres undefined) | - | - | - | ? | 10µM | ?
O=C(COc1ccc(F)cc1)Nc1ccc2nc(SCC(=O)N3CCCC3)sc2c1 | . | . | . | - | - | ?
O=C(O)Cc1sc(Nc2ccc(F)cc2)nc1-c1cccs1 | - | 29.6 | 59.8 | ? | ? | -
O=C1c2ccc(-c3ccc4c(c3)C(=O)N(CCCO)C4=O)cc2C(=O)N1CCCO | - | - | - | . | . | -
COc1ccccc1/C=N/NC(=O)CSc1ccc2ccccc2n1 | ? | 25 | 70 | ? | - | -
Cc1ccc(C2CC(=O)NC(SCc3ccccc3)=C2C#N)o1 (centres undefined) | - | - | - | - | - | ?

Screens from PubChem.
